CYP2C9 activ = human CYP2C9 activators, primary screen, biochemical, luminescence; Cytochrome P450 2C9 (Homo sapiens), P11712; recombinant CYP2C9, luciferin-H conversion; stronger effect = higher value; factor 1 = untreated enzyme, 0 = blocked; activation factor at 5 µM; 96,000 tested, 1.4% active; AID 1024, 2008;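 active = activation factor of 2 or more for CYP2C9 at a 5 µM dose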;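 also: 0 = sulfaphenazole-blocked wells and 1 = vehicle-only wells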
CYP2C19 act = human CYP2C19 activators, primary screen, biochemical, luminescence. recombinant CYP2C19, luciferin-H EGE luminescence; stronger effect = higher value; 0 = fully inhibited enzyme, 1 = untreated enzyme. activation factor at 5 µM. 96,000 tested, under 10 active. AID 1025, 2008;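 active = activation factor of at least 2 at 5 µM in the primary screen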;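 also: 0 = wells with 2.5 mM tranylcypromine and 1 = vehicle-only wells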
Target sequence (P33261 whole entry, looked up): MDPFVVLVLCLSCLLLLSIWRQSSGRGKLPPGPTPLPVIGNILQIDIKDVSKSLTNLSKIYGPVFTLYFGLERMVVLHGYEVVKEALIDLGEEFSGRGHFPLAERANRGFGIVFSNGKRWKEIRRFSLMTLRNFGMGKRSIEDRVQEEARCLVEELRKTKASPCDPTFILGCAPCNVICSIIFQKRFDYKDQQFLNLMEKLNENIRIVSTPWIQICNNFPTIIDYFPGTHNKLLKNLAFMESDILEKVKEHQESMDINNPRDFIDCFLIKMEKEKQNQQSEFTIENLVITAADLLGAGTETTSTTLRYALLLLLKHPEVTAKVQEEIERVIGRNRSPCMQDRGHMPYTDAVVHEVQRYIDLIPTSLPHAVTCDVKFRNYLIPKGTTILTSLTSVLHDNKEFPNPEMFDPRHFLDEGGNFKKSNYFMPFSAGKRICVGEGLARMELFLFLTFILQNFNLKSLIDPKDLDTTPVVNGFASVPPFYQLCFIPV
CYP2C19 inhib = blockers of cytochrome P450 2C19 activity – biochemical, luminescence, ADME assay, primary screen; CYP2C19 Supersomes, luciferin-H EGE luminescence, 30 min; 96,000 tested, 21% active; inhibition, % at 5 µM; P33261;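 active = CYP2C19 inhibition above a set limit at 5 µM in the primary screen, cut at about 50% in these data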;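 also: plate controls were negative control wells for no effect and 2.5 mM tranylcypromine positive control for full effect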
Cav3 T inh = Cav3.2 calcium influx blockers – cell-based, Fluo-4 calcium fluorescence, FDSS, MLSMR library, primary screen; Cav3.2-expressing cells; stronger effect = lower value; 100,000 tested, 4% active; Voltage-dependent T-type calcium channel subunit alpha-1H (Homo sapiens), O95180; AID 449739, 2010; B-score at 10 µM;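 active = single-dose well whose peak fluorescence ratio is a statistical outlier from its plate by either plate-standardised score or position-corrected B-score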
CYP2C9 inhib = blockers of cytochrome P450 2C9 activity – biochemical, luminescence, ADME assay, primary screen; 96,000 tested, 20% active; P11712; CYP2C9 Supersomes, luciferin-H conversion; AID 777, 2007; inhibition, % at 5 µM;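 active = blocking of liver enzyme CYP2C9 beyond about 50% at 5 µM, limit read from the data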
* = called active by the depositor; nt = no result given. Rows were chosen to be rich in hits. Some 27% of all compounds tested hit in one or more screens of this group.

SMILES	CYP2C9 activ	CYP2C19 act	CYP2C19 inhib	Cav3 T inh	CYP2C9 inhib
CS(=O)(=O)N1CCc2cc(-c3csc(NC(=O)C(c4ccccc4)c4ccccc4)n3)ccc21	0.4	0.9	10.8	0.0587	57.5*
COc1ccc(C(=O)NCC(c2cccnc2)N2CCN(c3ccccc3)CC2)cc1OC (stereo unspecified)	nt	nt	nt	-0.19	nt
CC(C)c1ccc(C2C3CSCC=C3C(C#N)=C(N)C2(C#N)C#N)cc1 (stereo unspecified)	0	0.3	67.3*	-2.34	100.2*
CCC1(C)N=C(c2ccc3c(c2)OCO3)CC(c2ccccc2O)N1 (stereo unspecified)	0.3	0.4	59.4*	0.131	74.0*
CCOc1ccccc1NC(=O)c1c(NC(=O)CNCc2ccco2)sc2c1CCC2	0.8	1	4.3	nt	15.7
CCCc1nnc(NC(=O)CCC(=O)Nc2ccc(F)cc2)s1	0.7	0.9	13.8	-0.0539	27.9
COc1ccc(S(=O)(=O)N(CCCN2CCOCC2)Cc2cccc3ccccc23)cc1	0.7	0.2	77.5*	-0.869	26.0
CCC1CCCCN1C(=O)COC(=O)c1cc2ccccc2cc1O (stereo unspecified)	1.2	0.5	53.3*	-3.1	-21.9
Cc1cc(C)cc(N(CC(=O)NC2CCCCC2)C(=O)c2ccc(C)s2)c1	1.1	0.7	26.5	-2.27	-5.1
O=C1CSC(=O)N1CC(O)COc1ccc(Cl)cc1 (stereo unspecified)	0.8	0.5	53.6*	-2.51	23.3
O=C(NC(Cc1ccccc1)c1ccc2c(c1)OCCCO2)c1ccc(F)cc1 (stereo unspecified)	0.1	0.4	64.2*	-1.31	90.4*
CCCCCCSC1=C(C#N)C(=O)NC2(CCCCC2)S1	nt	nt	nt	-0.325	nt
O=C1CC(c2ccccc2)CC(O)=C1C=NCCN1CCN(C(=O)Nc2ccccc2)CC1 (stereo unspecified)	0.9	0.7	26.6	-1.24	11.9
CCN(Cc1ccccc1)Cc1cc(OC)cc(OC)c1	0.7	0.1	94.9*	-0.634	34.7
O=C(CCn1c(=O)oc2ccccc21)Nc1ccccc1	1.1	0.4	60.7*	1.04	-5.8
Cc1ccc(-n2nnc3c(=O)n(CC(=O)NCC4CCCO4)cnc32)cc1 (stereo unspecified)	1.3	1.1	-10.3	0.788	-25.5
CC1(C)CC(=O)C2=C(C1)OC1=C(C(=O)CC(C)(C)C1)C2c1ccc(O)cc1O	2.5*	0.8	19.9	-4.69*	-146.9
CCOC(=O)c1c(C)c(C(=O)NCCCN2CCCC2=O)c(C)n1CC	1.1	1.1	-8.1	0.422	-10.5
Cn1nc(-c2ccccc2)c(C(O)c2ccc(Cl)cc2)c1Cl (stereo unspecified)	0.1	0	95.2*	nt	88.5*
COc1cccc(CN2C(=O)C3(C(C#N)=C(N)OC4=C3C(=O)CCC4)c3ccccc32)c1 (stereo unspecified)	0.3	0.8	22.7	-1.29	65.9*
CNc1cnn(-c2ccccc2)c(=O)c1Cl	0.9	1	-2.1	0.349	5.2
CSCCC(NS(=O)(=O)c1ccc(Cl)cc1)C(=O)OCC(=O)NC1CCCCC1 (stereo unspecified)	0.7	0.9	5.4	-3.28	28.0
C=CCn1c(SCC(C)=O)nnc1-c1cc(-c2ccccc2)sc1N	nt	nt	nt	-1.46	nt
CN(CC(=O)Nn1cnnc1)S(=O)(=O)c1ccc(Br)cc1	0.7	0.2	82.7*	0.514	34.8
O=C(CSCC(=O)c1ccccc1)Nc1ccccc1Cl	1	0.3	68.0*	-0.3	1.1
SMILES	CYP2C9 activ	CYP2C19 act	CYP2C19 inhib	Cav3 T inh	CYP2C9 inhib
CCC(CC)C(=O)NCCc1cc2cc(C)c(C)cc2[nH]c1=O	0.4	0.7	28.1	nt	63.3*
CCC(C)(C)n1nnnc1C(c1cc2cc(C)cc(C)c2[nH]c1=O)N1CCCC1 (stereo unspecified)	nt	nt	nt	-0.113	nt
Cc1ccc2c(c1C)NC(C)CC2C (stereo unspecified)	1.2	1.1	-14.1	-0.182	-19.0
Cc1cccc(Cn2ncc(Cl)c(Cl)c2=O)c1	1.1	0.9	9.6	1.45	-6.7
CCCCn1c(CN(Cc2ccccc2)Cc2ccccc2)nc2c1c(=O)n(C)c(=O)n2C	nt	nt	nt	-1.6	nt
Cc1ccnc(NC(=O)CCc2c(C)nc3ncnn3c2C)c1	0.9	1.1	-6.3	-0.0699	10.4
COc1ccc(S(=O)(=O)N(C)CC(=O)N2CCN(c3ccc(F)cc3)CC2)cc1OC	1.6	0.9	10.9	1.37	-62.4
O=c1oc2ccccc2n1CSc1nc2ccccc2s1	0.2	0	99.8*	-4.09*	83.9*
Cn1c(SCc2ccc(C#N)cc2Cl)nc2ccccc21	0.7	0.4	56.8*	-0.00093	32.9
Cn1cnnc1SCC(=O)c1ccc2c(c1)OCCO2	1.2	1.1	-13.3	0.306	-20.1
Cc1nc(C2CC(=O)OC23CCCCC3)cs1 (stereo unspecified)	0.8	0.2	78.0*	0.239	18.0
O=S(=O)(Nc1ccc2c(c1)OCCO2)c1ccc(F)cc1	0.3	0.1	88.4*	-1.46	68.7*
COC(=O)C1=C(C)N(CCc2ccc(OC)cc2)C(=O)C1	0.9	0.2	78.2*	-0.436	14.5
Cc1nc(CS(=O)c2ccc(Cl)cc2)cc(NCc2ccc(Cl)cc2Cl)n1 (stereo unspecified)	0	0.1	91.3*	-5.75*	96.3*
CCn1c(CSc2nc3ccccc3s2)nnc1SCC(=O)NCC(=O)OC	0.8	0.8	24.9	1.39	24.6
Cc1cc(C)c2c(=O)[nH]c(=O)n(Cc3ccccc3)c2n1	0.9	1	-4.2	-0.157	5.2
Cc1nc(N2CCN(c3ccccc3)CC2)nc2c1C(=O)CC(c1ccccc1)C2 (stereo unspecified)	0.2	0.6	42.3	-3.39	83.2*
Cc1cccn2c(=O)c3cc(C(=O)NCCc4ccccc4)c(=N)n(CCCn4ccnc4)c3nc12	0.4	0.4	55.1*	-0.194	57.8*
COc1ccc(OC)c(N)c1	1.1	1	1.5	nt	-7.8
COc1ccc2nc(SCC(=O)Nc3ccccc3C)[nH]c2c1	0.1	0.3	67.7*	-1.04	87.8*
CC1=C(C(=O)N2CCCCC2)C(c2cccs2)NC(=O)N1 (stereo unspecified)	1.4	1.2	-15.7	0.199	-36.0

Bioassay records deposited in PubChem BioAssay by several laboratories.
